# Test results published in the supplement of paper PMC10849652.
# Targets with a hit are over-represented here; the source holds about 7,900 in all. About 0.6% of all pairs of compound and target were hits. Values without a mark were called inactive.
# Compound: CC(=O)c1cnc2ccc(-c3cc(Cl)c(O)c(Cl)c3)nc2c1N[C@H]1CC[C@H](CN(C)C)CC1
# Assay: log2 fold change, soluble protein after heating vs DMSO (PISA); higher = thermal stabilisation; K562 cells, 10 uM, 30 min; active = over 0.2 and 3.5 SD of the protein, either way, in both replicates (recomputed)
# In short: (§1)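 For each measurement, 10 μM compound was applied for 30 min to K562 cells at 2×10^6 cells/mL. Aliquots were heated for 3 min across 48°C-58°C, pooled, and extracted in PBS with 0.5% NP-40 at 4°C; the supernatant after 21,000xg for 90 min was soluble protein. This was quantified by TMTpro 16plex LC-MS/MS with channel sums equalised, and thermal stability was reported relative to control samples from duplicates, on a log2 fold-change scale.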
# Chain of UniProt P42338 (P42338 whole entry, looked up): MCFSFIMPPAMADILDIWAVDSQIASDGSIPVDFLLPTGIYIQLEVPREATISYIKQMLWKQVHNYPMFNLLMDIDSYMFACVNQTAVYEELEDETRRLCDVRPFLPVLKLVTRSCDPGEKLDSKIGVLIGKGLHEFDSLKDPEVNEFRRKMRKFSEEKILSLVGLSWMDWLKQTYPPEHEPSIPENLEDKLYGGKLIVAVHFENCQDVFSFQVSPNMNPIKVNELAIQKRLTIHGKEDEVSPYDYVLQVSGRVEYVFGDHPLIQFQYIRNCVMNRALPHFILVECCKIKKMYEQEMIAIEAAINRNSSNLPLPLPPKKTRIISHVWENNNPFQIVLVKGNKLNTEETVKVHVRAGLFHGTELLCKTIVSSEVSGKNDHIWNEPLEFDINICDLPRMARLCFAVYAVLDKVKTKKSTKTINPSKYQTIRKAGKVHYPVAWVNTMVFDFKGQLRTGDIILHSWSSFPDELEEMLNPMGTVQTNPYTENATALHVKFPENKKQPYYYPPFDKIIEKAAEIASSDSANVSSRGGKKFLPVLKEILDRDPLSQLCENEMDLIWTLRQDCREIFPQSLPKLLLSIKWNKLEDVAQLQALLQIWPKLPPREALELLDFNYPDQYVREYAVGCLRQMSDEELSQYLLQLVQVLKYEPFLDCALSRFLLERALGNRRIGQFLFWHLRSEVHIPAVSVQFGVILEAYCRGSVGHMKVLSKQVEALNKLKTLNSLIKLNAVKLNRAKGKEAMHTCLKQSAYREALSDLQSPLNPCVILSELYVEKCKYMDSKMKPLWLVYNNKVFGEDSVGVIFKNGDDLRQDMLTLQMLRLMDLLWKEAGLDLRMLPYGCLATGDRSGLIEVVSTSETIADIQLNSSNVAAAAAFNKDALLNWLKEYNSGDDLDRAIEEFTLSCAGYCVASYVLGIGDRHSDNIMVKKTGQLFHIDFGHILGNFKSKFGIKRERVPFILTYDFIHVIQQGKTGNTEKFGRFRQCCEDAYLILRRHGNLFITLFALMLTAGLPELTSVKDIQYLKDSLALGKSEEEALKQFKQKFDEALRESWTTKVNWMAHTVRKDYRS
# Chain of UniProt P28070 (P28070 whole entry, looked up): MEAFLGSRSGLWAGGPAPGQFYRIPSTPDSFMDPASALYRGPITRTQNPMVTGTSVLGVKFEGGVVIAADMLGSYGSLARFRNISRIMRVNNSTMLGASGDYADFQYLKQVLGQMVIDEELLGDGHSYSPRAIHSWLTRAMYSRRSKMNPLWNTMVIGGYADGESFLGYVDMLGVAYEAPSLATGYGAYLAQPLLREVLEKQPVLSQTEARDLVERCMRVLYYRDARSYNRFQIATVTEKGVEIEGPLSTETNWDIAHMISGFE
# Chain of UniProt Q05209 (Q05209 whole entry, looked up): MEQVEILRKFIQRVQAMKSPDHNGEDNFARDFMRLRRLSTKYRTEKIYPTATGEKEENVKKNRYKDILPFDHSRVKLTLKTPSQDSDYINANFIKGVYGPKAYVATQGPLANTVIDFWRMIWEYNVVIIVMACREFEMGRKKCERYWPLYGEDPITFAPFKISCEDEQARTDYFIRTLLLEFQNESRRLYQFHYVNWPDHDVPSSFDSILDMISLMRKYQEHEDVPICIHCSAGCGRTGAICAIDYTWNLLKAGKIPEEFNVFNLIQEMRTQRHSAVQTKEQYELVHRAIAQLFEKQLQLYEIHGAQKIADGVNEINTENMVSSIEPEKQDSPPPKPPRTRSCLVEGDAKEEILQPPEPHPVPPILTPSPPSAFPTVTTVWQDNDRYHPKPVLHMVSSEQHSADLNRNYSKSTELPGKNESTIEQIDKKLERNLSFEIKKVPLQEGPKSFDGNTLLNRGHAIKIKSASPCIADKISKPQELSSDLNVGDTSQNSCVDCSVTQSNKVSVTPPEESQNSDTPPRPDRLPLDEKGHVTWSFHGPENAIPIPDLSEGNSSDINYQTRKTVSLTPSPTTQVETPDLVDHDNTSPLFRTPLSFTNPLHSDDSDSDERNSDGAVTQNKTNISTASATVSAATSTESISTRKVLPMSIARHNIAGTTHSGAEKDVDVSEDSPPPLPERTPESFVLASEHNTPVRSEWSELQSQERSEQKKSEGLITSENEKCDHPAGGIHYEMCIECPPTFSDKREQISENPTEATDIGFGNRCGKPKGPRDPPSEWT
# Chain of UniProt Q00577 (Q00577 whole entry, looked up): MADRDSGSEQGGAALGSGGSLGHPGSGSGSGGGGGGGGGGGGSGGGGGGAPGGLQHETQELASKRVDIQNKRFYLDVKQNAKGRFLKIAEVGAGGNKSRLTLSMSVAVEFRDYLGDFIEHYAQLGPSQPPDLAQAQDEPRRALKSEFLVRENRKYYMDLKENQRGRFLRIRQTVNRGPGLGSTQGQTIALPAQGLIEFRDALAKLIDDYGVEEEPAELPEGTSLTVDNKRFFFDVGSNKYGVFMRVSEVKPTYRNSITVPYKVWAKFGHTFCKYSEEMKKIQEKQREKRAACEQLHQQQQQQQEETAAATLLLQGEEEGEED
# Chain of UniProt P46019 (P46019 whole entry, looked up): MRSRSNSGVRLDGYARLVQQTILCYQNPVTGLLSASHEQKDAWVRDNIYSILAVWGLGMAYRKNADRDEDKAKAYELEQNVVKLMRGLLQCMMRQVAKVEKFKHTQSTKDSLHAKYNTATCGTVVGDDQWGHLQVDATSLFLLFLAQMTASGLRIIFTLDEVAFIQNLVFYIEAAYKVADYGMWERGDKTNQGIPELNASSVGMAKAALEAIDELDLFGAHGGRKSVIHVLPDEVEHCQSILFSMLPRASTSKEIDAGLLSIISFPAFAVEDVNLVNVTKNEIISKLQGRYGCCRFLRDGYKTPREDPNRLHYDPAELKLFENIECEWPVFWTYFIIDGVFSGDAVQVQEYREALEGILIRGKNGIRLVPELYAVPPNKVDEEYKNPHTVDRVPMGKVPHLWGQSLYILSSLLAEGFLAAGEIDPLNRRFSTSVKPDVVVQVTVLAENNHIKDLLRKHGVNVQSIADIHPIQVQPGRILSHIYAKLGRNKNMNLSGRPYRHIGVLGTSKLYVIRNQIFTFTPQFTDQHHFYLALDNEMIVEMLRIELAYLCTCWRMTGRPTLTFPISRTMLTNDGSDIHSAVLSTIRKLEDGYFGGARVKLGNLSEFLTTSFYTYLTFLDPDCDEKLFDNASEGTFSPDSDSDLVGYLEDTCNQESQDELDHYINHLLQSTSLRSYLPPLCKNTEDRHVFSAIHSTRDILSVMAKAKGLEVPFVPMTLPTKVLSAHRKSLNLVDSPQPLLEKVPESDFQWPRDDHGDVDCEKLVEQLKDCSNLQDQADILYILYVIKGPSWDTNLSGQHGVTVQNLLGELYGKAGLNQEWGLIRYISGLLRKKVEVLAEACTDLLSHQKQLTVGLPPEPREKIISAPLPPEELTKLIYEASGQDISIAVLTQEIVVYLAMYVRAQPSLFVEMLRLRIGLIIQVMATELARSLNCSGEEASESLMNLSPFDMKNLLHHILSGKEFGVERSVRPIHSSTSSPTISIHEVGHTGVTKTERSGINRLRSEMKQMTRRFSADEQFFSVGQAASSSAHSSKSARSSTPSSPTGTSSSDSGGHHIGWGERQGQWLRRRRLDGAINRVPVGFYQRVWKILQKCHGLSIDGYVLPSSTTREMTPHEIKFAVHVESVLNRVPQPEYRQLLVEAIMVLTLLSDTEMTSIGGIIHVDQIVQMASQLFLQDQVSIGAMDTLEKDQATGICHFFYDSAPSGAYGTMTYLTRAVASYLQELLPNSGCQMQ
# Chain of UniProt Q92968 (Q92968 whole entry, looked up): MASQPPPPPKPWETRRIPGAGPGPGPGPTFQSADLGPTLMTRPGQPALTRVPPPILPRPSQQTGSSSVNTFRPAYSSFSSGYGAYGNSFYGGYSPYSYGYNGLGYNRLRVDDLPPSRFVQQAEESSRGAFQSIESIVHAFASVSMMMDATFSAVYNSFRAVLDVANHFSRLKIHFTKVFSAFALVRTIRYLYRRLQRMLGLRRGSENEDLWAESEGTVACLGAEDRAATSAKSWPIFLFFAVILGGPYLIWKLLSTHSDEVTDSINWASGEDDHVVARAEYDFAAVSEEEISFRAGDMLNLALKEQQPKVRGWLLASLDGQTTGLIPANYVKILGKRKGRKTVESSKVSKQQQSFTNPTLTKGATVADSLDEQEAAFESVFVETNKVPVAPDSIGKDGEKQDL
# Chain of UniProt Q13362 (Q13362 whole entry, looked up): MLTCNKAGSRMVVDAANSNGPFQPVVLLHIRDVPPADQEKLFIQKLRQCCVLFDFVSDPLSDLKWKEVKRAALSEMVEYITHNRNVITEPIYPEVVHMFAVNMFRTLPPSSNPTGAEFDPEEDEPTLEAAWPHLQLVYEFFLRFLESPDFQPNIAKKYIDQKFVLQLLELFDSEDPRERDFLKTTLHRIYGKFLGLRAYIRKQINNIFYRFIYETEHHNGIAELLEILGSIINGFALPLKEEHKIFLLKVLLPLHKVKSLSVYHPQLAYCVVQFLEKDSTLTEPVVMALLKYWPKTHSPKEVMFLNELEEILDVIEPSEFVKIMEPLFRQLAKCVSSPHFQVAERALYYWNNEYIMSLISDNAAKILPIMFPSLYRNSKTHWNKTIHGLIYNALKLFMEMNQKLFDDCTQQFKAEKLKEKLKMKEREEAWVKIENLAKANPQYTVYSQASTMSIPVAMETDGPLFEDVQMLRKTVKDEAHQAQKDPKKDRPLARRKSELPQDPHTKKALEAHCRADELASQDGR
# Chain of UniProt O60256 (O60256 whole entry, looked up): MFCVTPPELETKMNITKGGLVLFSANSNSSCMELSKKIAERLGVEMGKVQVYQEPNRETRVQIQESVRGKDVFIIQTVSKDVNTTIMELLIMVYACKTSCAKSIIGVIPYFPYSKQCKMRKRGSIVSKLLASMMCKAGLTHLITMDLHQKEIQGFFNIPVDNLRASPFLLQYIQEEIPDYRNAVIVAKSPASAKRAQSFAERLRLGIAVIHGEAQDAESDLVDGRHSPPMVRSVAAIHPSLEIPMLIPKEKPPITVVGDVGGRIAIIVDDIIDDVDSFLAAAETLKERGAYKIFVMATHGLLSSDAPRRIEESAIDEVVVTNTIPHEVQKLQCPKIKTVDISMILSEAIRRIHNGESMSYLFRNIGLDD
row,Target,log2 fold change
1,PSMD3 (UniProt O43242),0.044
2,PARL (UniProt Q9H300),0.003
3,PEX13 (UniProt Q92968),-0.011
4,PURA (UniProt Q00577),0.169
5,PSMB4 (UniProt P28070),0.044
6,PIK3CB (UniProt P42338),0.082
7,PPP2R5C isoform 4 (UniProt Q13362),0.019
8,PUF60 (UniProt Q9UHX1),-0.352 (active)
9,PRKACA (UniProt P17612),-0.038
10,PRPSAP2 (UniProt O60256),0.074
11,PHKA2 (UniProt P46019),0.049
12,PTPN12 (UniProt Q05209),0.264 (active)
13,RAB11FIP1 (UniProt Q6WKZ4),-0.067

# Compound: CC(C)(C)Cn1c(N)nc2ccc(-c3[nH]c(C(C)(C)C)nc3-c3ccc(F)cc3)nc21 [ralimetinib]
# Assay: as above
# In short: as §1
row,Target,log2 fold change
1,PHF5A (UniProt Q7RTV0),0
2,PRKAR2A (UniProt P13861),0.047
3,PRUNE1 (UniProt Q86TP1),0.017
4,POMP (UniProt Q9Y244),-0.022
5,PPT2 isoform 3 (UniProt Q9UMR5),0.052
6,PIP4P1 isoform 2 (UniProt Q86T03),0.003
7,POLD1 (UniProt P28340),-0.02
8,PGGT1B (UniProt P53609),-0.055
9,PPP1R14A (UniProt Q96A00),0.218
10,PRMT3 (UniProt O60678),-0.028
11,PEX11B (UniProt O96011),0.005
12,PCYT1A (UniProt P49585),-0.072
13,PISD (UniProt Q9UG56),0.02
14,PSMD5 (UniProt Q16401),-0.013
15,PRPF40A (UniProt O75400),0.095
16,PDIK1L (UniProt Q8N165),-0.173
17,PMPCA (UniProt Q10713),0.057
18,PDCD2L (UniProt Q9BRP1),0.047

row,Target,log2 fold change
1,PSMC6 (UniProt P62333),0.019
2,PRKAB1 (UniProt Q9Y478),0.022
3,PDSS2 (UniProt Q86YH6),-0.059
4,POLA1 (UniProt P09884),-0.018
5,PGM3 isoform 4 (UniProt O95394),0.016
6,PSMD3 (UniProt O43242),0.023
7,PARL (UniProt Q9H300),-0.022
8,PEX13 (UniProt Q92968),0.062
9,PURA (UniProt Q00577),0.064
10,PSMB4 (UniProt P28070),-0.008
11,PIK3CB (UniProt P42338),0.013
12,PPP2R5C isoform 4 (UniProt Q13362),-0.15
13,PUF60 (UniProt Q9UHX1),0.049
14,PRKACA (UniProt P17612),-0.01
15,PRPSAP2 (UniProt O60256),-0.013
16,PHKA2 (UniProt P46019),0.011
17,PTPN12 (UniProt Q05209),0.004
18,RAB11FIP1 (UniProt Q6WKZ4),0.023

# Compound: CC(C)(O)CC(=O)NCCn1ccc2ncnc(Nc3ccc(Oc4cccc(C(F)(F)F)c4)c(Cl)c3)c21
# Assay: as above
# In short: as §1
row,Target,log2 fold change
1,PHF5A (UniProt Q7RTV0),0.088
2,PRKAR2A (UniProt P13861),-0.036
3,PRUNE1 (UniProt Q86TP1),-0.037
4,POMP (UniProt Q9Y244),-0.033
5,PPT2 isoform 3 (UniProt Q9UMR5),0.006
6,PIP4P1 isoform 2 (UniProt Q86T03),-0.004
7,POLD1 (UniProt P28340),-0.085
8,PGGT1B (UniProt P53609),0.026
9,PPP1R14A (UniProt Q96A00),-0.009
10,PRMT3 (UniProt O60678),-0.167
11,PEX11B (UniProt O96011),0.008
12,PCYT1A (UniProt P49585),-0.019
13,PISD (UniProt Q9UG56),-0.066
14,PSMD5 (UniProt Q16401),-0.033
15,PRPF40A (UniProt O75400),-0.022
16,PDIK1L (UniProt Q8N165),0.032
17,PMPCA (UniProt Q10713),-0.155
18,PDCD2L (UniProt Q9BRP1),-0.115

row,Target,log2 fold change
1,PSMC6 (UniProt P62333),0.093
2,PRKAB1 (UniProt Q9Y478),-0.069
3,PDSS2 (UniProt Q86YH6),-0.089
4,POLA1 (UniProt P09884),-0.066
5,PGM3 isoform 4 (UniProt O95394),-0.08
6,PSMD3 (UniProt O43242),-0.033
7,PARL (UniProt Q9H300),-0.003
8,PEX13 (UniProt Q92968),-0.193
9,PURA (UniProt Q00577),0.276
10,PSMB4 (UniProt P28070),0.045
11,PIK3CB (UniProt P42338),-0.082
12,PPP2R5C isoform 4 (UniProt Q13362),-0.07
13,PUF60 (UniProt Q9UHX1),-0.016
14,PRKACA (UniProt P17612),0.01
15,PRPSAP2 (UniProt O60256),0.003
16,PHKA2 (UniProt P46019),-0.1
17,PTPN12 (UniProt Q05209),0.039
18,RAB11FIP1 (UniProt Q6WKZ4),-0.016
